Records with an inconclusive call do not appear. A number with no mark means an inactive call. Activity calls are given as the source filed them. Calls follow the shape of the dose curve; as a rule, active = well fitted inhibition curve with a large enough effect; inconclusive = small, poorly fitted or top-dose-only effect; inactive = flat fitted curve, though single readings scatter.

The target of this assay is Dual specificity tyrosine-phosphorylation-regulated kinase 1A (Homo sapiens) (UniProt Q13627). Kind of assay: Confirmation Assay for Inhibitors of Dyrk1a (Kinase-Glo Assay): KU probe. To be noted: Kinase-Glo ATP luminescence; series mostly up to 76.9 µM; activity, negative = inhibition: at the top concentration. A digest of the protocol: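 Recombinant human Dyrk1A (5 nM) was incubated with 8 uM DYRKtide and 2 uM ATP in Tris-HCl pH 7.5 with MgCl2, EGTA, cysteine and Triton X-100 for 2 h at room temperature; residual ATP was measured by Kinase-Glo luminescence.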
On the technique in general: Kinase-Glo measures the ATP left after a reaction by luminescence.
Regarding `Cc1ccc(CNc2ccnc(-c3ccc(N(C)C)cc3)n2)cc1`, the “activity, negative = inhibition” value is 1.98%.

As to `c1nc(NCC2CCCCO2)c2cc(-c3ccc4c(c3)OCO4)ccc2n1` (centres undefined), the Potency was 65.4 nM (active).

On to `Cc1noc(C)c1-c1nccc(NCc2ccc(Cl)cc2)n1`, for which the “activity, negative = inhibition” value was -5.84%.

For the molecule `COc1ccc(-c2nccc(NCc3ccc(Cl)cc3)n2)cc1`, the “activity, negative = inhibition” value was -9.84%.

Regarding `O=[N+]([O-])c1cc(Nc2nccc(-c3ccc4c(c3)OCO4)n2)cc(C(F)(F)F)c1`, the Potency was 146 nM (active).

As for `Clc1ccc(CNc2ncncc2-c2ccc3c(c2)OCO3)cc1`, the Potency was 26000 nM (active).

As to `c1nc(NCC2CCOC2)c2cc(-c3ccc4c(c3)OCO4)ccc2n1` (centres undefined), the Potency was 92.3 nM (active).

In the case of `Clc1ccc(CNc2nccc(-c3ccc4c(c3)OCCO4)n2)cc1Cl`, the Potency was 207 nM (active).

For `COc1ccc(-c2nccc(NCc3ccc(Cl)c(Cl)c3)n2)cc1`, the “activity, negative = inhibition” value is -9.84%.

As to `CN(C)c1ccc(-c2ncccn2)cc1`, the “activity, negative = inhibition” value was -3.87%.

For the molecule `Cc1c(-c2ccnc(NCc3cccnc3)n2)sc(=O)n1C`, the Potency is 146 nM (active).

As for `c1cncc(CNc2ccnc(-c3ccc4cn[nH]c4c3)n2)c1`, the Potency was 2070 nM (active).

For `COc1cccc(-c2ccnc(NCc3ccc(Cl)cc3)n2)c1`, the Potency is 7330 nM (active).

Take `Cc1csc(CNc2ncnc3ccc(-c4ccc(CO)o4)cc23)n1`: the Potency is 10400 nM (active).

In the case of `COc1ccc(CNc2ccnc(-c3c(C)noc3C)n2)cc1`, the “activity, negative = inhibition” value was -1.66%.

Take `c1cncc(CNc2nccc(-c3ccc4c(c3)OCO4)n2)c1`: the Potency is 36.8 nM (active).

In the case of `CC(C)(C)CNc1ncnc2ccc(-c3ccc4c(c3)OCO4)cc12`, the Potency is 11.6 nM (active).

For the molecule `Clc1ccc(CNc2ncncc2-c2ccc3c(c2)OCO3)cc1Cl`, the Potency was 4120 nM (active).

Consider `CC(=O)c1ccc(-c2ccc3ncnc(NCc4ccc(C)o4)c3c2)o1`, for which the Potency is 1640 nM (active).

On to `c1cc(-c2ccc3c(c2)OCO3)nc(Nc2ccc3c(c2)OCO3)n1`, for which the Potency is 130 nM (active).

On to `c1cncc(CNc2nccc(-c3ccc4[nH]ncc4c3)n2)c1`, for which the Potency is 146 nM (active).

As to `c1cc(-c2ccoc2)nc(-c2ccc3c(c2)OCO3)n1`, the Potency was 29200 nM (active).

As to `c1nc(NC[C@@H]2CCCO2)c2cc(-c3ccc4c(c3)OCO4)ccc2n1`, the Potency was 130 nM (active).

As to `CN(C)c1ccc(-c2nccc(NCc3ccc(Cl)cc3)n2)cc1`, the “activity, negative = inhibition” value was -1.69%.

Source of the values: PubChem BioAssay AID624093 (National Center for Advancing Translational Sciences (NCATS), 2012).
